Laboratory results: PubChem BioAssay (Tox21)
Inconclusive results are not listed. Active and inactive are the calls of the source. Calls follow the shape of the dose curve; as a rule, active = well fitted curve in the direction sought with a large enough effect in the repeat runs; inconclusive = weak or mixed curves; inactive = no such curve, though single readings can be large; an effect the other way counts as inactive or inconclusive.

Assays:
[1] = Caspase-3/7 induction in CHO-K1 cells by small molecules, qHTS cell viability counter screen (AID 1346979); also: nearly all actives have a fitted effect of over 35% in size; also: potency is read from the fitted curve at half-maximal effect
How it was run: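 Following a 5hr settling period, CHO-K1 cells at 1,500 per well received DMSO-dissolved compounds. Cell viability was quantified 16hr later by CellTiter-Fluor fluorescence, measured after 1hr with reagent at 37C.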

[2] = Caspase-3/7 induction in CHO-K1 cells by small molecules, qHTS assay (AID 1346980); also: nearly all actives have a fitted effect of over 15% in size
How it was run: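 Wild-type cells were seeded at 1,500 per well and settled 5 hr at 37 C, 5% CO2, then exposed to DMSO-dissolved compounds for 17 hr. Caspase-Glo 3/7 reagent was added, and luminescence was read after 30min at room temperature.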

[3] = Caspase-3/7 induction in HepG2 cells by small molecules, qHTS cell viability counter screen (AID 1346981); also: series mostly up to about 92 µM; nearly all actives have a fitted effect of over 30% in size
How it was run: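 Wild-type HepG2 cells, 2,000/well, settled 5 hr at 37 C, 5% CO2 before compound addition. Viability read by CellTiter-Fluor fluorescence, reagent added after 16 hr compound exposure, then 1 hr at 37C, in the same wells as the caspase read.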

[4] = molecular target: Nuclear receptor subfamily 1 group I member 2 (Homo sapiens) (UniProt O75469); test: Human pregnane X receptor (PXR) small molecule agonists, qHTS assay (AID 1346982); also: nearly all actives have a fitted effect of over 35% in size; also: potency is read from the fitted curve at half-maximal effect
How it was run: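 PXR-Luc HepG2 reporter cells (CYP3A4-driven luciferase) in 5% charcoal-stripped FBS medium, plated 5 h before compound addition, then treated 24 h at 37C. Luciferase read by ONE-Glo luminescence after 30 min at room temperature.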

[5] = molecular target: Cytochrome P450 2D6 (Homo sapiens) (UniProt P10635); test: Cytochrome P450 Family 2 Subfamily D Member 6 (CYP2D6) small molecule antagonists: luciferase reporter qHTS assay (AID 1671196); also: nearly all actives have a fitted effect of over 50% in size; also: potency is read from the fitted curve at half-maximal effect
How it was run: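 Cell-free P450-Glo system: CYP2D6 with proluciferin substrate was pre-incubated with compound for 10 min, then reacted with NADPH regeneration for 1 h at room temperature. Luciferin product was detected after 20 min, and data were reported as relative luminescence units.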

[6] = molecular target: Cytochrome P450 2C9 (Homo sapiens) (UniProt P11712); test: Cytochrome P450 Family 2 Subfamily C Member 9 (CYP2C9) small molecule antagonists: luciferase reporter qHTS assay (AID 1671198); also: nearly all actives have a fitted effect of over 50% in size; also: potency is read from the fitted curve at half-maximal effect
How it was run: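 CYP2C9 activity was measured with a P450-Glo proluciferin substrate. Enzyme–substrate mix was held with compound for 10 min at room temperature, then NADPH regeneration solution was added for 1 h at 37C. Luciferin product was read as luminescence.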

[7] = molecular target: Cytochrome P450 2C19 (Homo sapiens) (UniProt P33261); test: Cytochrome P450 Family 2 Subfamily C Member 19 (CYP2C19) small molecule antagonists: luciferase reporter qHTS assay (AID 1671197); also: nearly all actives have a fitted effect of over 65% in size; also: potency is read from the fitted curve at half-maximal effect
How it was run: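 First, compounds are pinned into enzyme-substrate mix and held 10 min at room temperature. Second, NADPH regeneration solution is added and plates incubate 1 h at 37C. Third, detection reagent is added and luminescence read after 20 min.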

[8] = molecular target: Nuclear receptor subfamily 1 group I member 2 (Rattus norvegicus) (UniProt Q9R1A7); test: Rat pregnane X receptor (rPXR) activation by small molecules, qHTS assay (AID 1346983); settings: rPXR luciferase reporter cells, One-Glo luminescence, 24 h; max activation: hits give high values; also: nearly all actives have a fitted effect of over 20% in size
How it was run: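 Cell-based rPXR luciferase reporter assay, 2,000 cells per well, rested 5hr at 37 C before compound addition in DMSO, then 24 hr at 37 C. One-Glo reagent was added and luminescence read after 30 min at room temperature.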

[9] = molecular target: Nuclear receptor subfamily 1 group I member 2 (Homo sapiens) (UniProt O75469); test: CYP3A4 induction through human pregnane X receptor (PXR) by small molecules, qHTS assay (AID 1346984); also: nearly all actives have a fitted effect of over 40% in size
How it was run: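 DPX-2 HepG2 cells carrying a PXR response element and CYP3A4-promoter luciferase construct, treated with compounds 24 hr at 37C. Then P450-Glo CYP3A4 Luciferin-IPA substrate (3uM final) for 3 hr at 37C, One-Glo added, luminescence read.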

[10] = molecular target: Nuclear receptor subfamily 1 group I member 2 (Homo sapiens) (UniProt O75469); test: Human pregnane X receptor (PXR) activation by small molecules, qHTS assay (AID 1346985); also: nearly all actives have a fitted effect of over 40% in size; also: potency is read from the fitted curve at half-maximal effect
How it was run: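 DPX-2 cells (HepG2 co-transfected with a PXR response element and a CYP3A4-promoter luciferase construct) were seeded at 2,000 per well, rested 5 hr at 37C, then exposed to DMSO-dissolved compounds for 24 hr. Activation was read as luciferase luminescence.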
% is scaled to controls: 0 for no effect and ±100 for the full control effect.

Sequence of Nuclear receptor subfamily 1 group I member 2 (Rattus norvegicus) (Q9R1A7 whole entry, looked up): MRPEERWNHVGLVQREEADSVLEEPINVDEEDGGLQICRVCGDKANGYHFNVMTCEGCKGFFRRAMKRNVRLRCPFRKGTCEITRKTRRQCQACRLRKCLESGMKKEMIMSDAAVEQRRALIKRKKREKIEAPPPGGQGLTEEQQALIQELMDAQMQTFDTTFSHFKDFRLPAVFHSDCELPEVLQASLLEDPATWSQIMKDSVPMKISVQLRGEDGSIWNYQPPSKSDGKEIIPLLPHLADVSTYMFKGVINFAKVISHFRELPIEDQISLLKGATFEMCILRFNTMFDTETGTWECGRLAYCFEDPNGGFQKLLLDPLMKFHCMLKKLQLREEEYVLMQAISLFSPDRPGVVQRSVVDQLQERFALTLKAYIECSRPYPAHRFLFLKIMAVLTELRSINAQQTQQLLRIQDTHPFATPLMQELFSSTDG
Sequence of Cytochrome P450 2C19 (Homo sapiens) (P33261 whole entry, looked up): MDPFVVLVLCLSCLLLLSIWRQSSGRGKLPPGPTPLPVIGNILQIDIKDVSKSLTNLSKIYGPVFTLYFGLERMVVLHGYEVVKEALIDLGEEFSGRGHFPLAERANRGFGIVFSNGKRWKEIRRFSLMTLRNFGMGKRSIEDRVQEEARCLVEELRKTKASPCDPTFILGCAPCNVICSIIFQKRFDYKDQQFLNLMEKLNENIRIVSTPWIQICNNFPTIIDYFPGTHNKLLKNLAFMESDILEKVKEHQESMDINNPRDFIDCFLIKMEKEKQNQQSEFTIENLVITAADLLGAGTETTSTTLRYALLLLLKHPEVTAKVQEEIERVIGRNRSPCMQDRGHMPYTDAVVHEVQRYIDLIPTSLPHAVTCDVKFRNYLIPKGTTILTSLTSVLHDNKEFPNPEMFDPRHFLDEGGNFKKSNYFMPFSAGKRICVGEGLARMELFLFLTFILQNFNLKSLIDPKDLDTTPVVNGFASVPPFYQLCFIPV
Sequence of Nuclear receptor subfamily 1 group I member 2 (Homo sapiens) (O75469 whole entry, looked up): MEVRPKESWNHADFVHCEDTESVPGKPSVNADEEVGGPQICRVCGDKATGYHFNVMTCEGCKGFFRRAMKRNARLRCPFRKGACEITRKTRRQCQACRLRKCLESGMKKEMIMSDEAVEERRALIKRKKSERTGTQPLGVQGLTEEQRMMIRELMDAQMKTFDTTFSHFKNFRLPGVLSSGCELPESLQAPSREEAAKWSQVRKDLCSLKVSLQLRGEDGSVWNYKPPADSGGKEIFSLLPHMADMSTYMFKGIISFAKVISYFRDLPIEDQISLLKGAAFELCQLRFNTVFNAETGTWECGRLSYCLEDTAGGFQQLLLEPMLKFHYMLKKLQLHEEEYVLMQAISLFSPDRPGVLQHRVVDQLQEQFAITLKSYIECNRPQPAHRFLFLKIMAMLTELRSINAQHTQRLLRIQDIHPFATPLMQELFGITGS
Sequence of Cytochrome P450 2D6 (Homo sapiens) (P10635 whole entry, looked up): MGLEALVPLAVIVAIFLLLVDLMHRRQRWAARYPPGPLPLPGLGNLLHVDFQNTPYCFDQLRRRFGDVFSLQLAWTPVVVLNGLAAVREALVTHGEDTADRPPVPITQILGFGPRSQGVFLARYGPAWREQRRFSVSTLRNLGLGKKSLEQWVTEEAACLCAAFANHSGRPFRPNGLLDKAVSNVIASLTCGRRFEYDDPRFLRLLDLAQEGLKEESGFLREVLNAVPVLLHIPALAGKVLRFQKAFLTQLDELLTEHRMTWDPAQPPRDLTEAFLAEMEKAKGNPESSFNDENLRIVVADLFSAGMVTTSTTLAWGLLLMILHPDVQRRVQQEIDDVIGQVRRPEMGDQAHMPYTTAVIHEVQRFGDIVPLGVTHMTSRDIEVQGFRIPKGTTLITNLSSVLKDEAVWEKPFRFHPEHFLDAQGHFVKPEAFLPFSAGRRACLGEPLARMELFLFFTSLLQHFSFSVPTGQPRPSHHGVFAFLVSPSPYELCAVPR
Sequence of Cytochrome P450 2C9 (Homo sapiens) (P11712 whole entry, looked up): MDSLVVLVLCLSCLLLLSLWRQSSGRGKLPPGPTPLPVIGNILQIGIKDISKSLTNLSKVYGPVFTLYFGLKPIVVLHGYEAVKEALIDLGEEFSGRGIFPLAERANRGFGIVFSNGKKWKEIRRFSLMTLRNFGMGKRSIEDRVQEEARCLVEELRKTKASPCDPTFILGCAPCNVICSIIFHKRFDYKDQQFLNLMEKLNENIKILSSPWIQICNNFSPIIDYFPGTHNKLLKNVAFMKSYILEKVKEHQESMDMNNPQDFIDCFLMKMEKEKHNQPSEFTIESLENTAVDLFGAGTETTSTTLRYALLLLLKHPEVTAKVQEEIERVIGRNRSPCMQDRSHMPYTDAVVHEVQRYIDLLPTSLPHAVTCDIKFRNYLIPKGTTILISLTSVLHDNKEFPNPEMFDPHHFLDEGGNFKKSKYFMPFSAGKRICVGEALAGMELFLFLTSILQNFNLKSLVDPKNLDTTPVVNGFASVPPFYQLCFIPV

[Ca+2]
active: Potency [5] 35.6 µM
inactive: Potency [1] | outcome [2] | Potency [3] | Potency [4] | Potency [6]

COc1cc(-c2ccc(=O)[nH]n2)ccc1OC(F)F
active: Potency [4] 4.73 µM | Potency [5] 4.36 µM
inactive: Potency [1] | outcome [2] | Potency [3] | Potency [6]

CC(=O)c1ccc2ccccc2c1
inactive: Potency [1] | outcome [2] | Potency [3] | Potency [4] | Potency [6]
active: Potency [7] 28.3 µM

CC1=CCC(O)(C(C)C)CC1 (configuration not stated)
inactive: Potency [1] | outcome [2] | Potency [3] | Potency [4] | Potency [5] | Potency [6]

Cc1ccccc1N=C(N)N=C(N)N
active: Potency [5] 7.96 µM
inactive: Potency [1] | outcome [2] | Potency [3] | Potency [4] | Potency [6]

CCC(C(=O)NC(=O)NC(C)=O)c1ccccc1 (configuration not stated)
inactive: Potency [1] | outcome [2] | Potency [3] | Potency [4] | Potency [5] | Potency [7] | Potency [6]

CCCn1cc[n+](C)c1C
inactive: Potency [1] | outcome [2] | Potency [3] | Potency [4] | Potency [5] | Potency [6]

Cc1coc2ccccc2c1=O
inactive: Potency [1] | outcome [2] | Potency [3] | Potency [4] | Potency [5] | Potency [6]

CC(C)(C)OC(=O)c1cccc(N)c1
active: Potency [4] 28 µM | Potency [7] 25.9 µM
inactive: Potency [1] | outcome [2] | Potency [3]

CCC(=O)OCc1ccccc1
inactive: Potency [1] | outcome [2] | Potency [3] | Potency [4] | Potency [5] | Potency [6]

C=C(C)C(=O)OCC(O)CO (configuration not stated)
inactive: Potency [1] | outcome [2] | Potency [3] | Potency [4] | Potency [5] | Potency [6]

CC(C)c1ccc2ncccc2c1
inactive: Potency [1] | outcome [2] | Potency [3] | Potency [4] | Potency [5] | Potency [7] | Potency [6]

O=C(O)CCCC[P+](c1ccccc1)(c1ccccc1)c1ccccc1
inactive: Potency [1] | outcome [2] | Potency [3] | Potency [4] | Potency [7]

C=CN1CCCCCC1=O
inactive: Potency [1] | outcome [2] | Potency [3] | Potency [4] | Potency [5] | Potency [6]

c1ccc(CCc2ccccc2)cc1
inactive: Potency [1] | outcome [2] | Potency [3] | Potency [4] | Potency [5] | Potency [6]

CC(=O)c1cnccn1
inactive: Potency [1] | outcome [2] | Potency [3] | Potency [4] | Potency [5] | Potency [6]

CCOC(=O)c1ccccc1
inactive: Potency [1] | outcome [2] | Potency [3] | Potency [4] | Potency [5] | Potency [6]

C=CC(=O)OCCCl
inactive: Potency [1] | outcome [2] | Potency [3] | Potency [4] | Potency [6]
active: Potency [7] 81.5 µM

CC(C)(N)C#N
inactive: Potency [1] | outcome [2] | Potency [3] | Potency [4] | Potency [5] | Potency [7] | Potency [6]

O=S(=O)(O)c1cccc2c(S(=O)(=O)O)cccc12
active: Potency [6] 70.9 µM
inactive: Potency [1] | outcome [2] | Potency [3] | Potency [4] | Potency [5]

Cc1ccc(-c2ccccc2C#N)cc1
inactive: Potency [1] | outcome [2] | Potency [3] | Potency [4] | Potency [5]
active: Potency [6] 15.5 µM

CCOC(=O)CCC(=O)OCC
inactive: Potency [1] | outcome [2] | Potency [3] | Potency [4] | Potency [5] | Potency [7]
active: Potency [6] 35.6 µM

C=CCCCCCCCCC(=O)OCC
inactive: Potency [1] | outcome [2] | Potency [3] | Potency [4] | Potency [7]

N[C@@H](CCC(=O)O)C(=O)O
active: Potency [7] 71 µM
inactive: Potency [1] | outcome [2] | Potency [3] | Potency [4]

CC1CCC(CO)CC1 (configuration not stated)
inactive: Potency [1] | outcome [2] | Potency [3] | Potency [4] | Potency [5] | Potency [6]

CCOC(=O)C1=NOC(c2ccccc2)(c2ccccc2)C1
active: Potency [4] 68.6 µM | Potency [6] 7.1 µM
inactive: Potency [1] | outcome [2] | Potency [3] | Potency [5]

CC1OC1C1CCC2(C)OC2C1 (configuration not stated)
inactive: Potency [1] | outcome [2] | Potency [3] | Potency [4] | Potency [5] | Potency [6]

O=C(O)CNC(=O)c1ccc(CO)o1
inactive: Potency [1] | outcome [2] | Potency [3] | Potency [4] | Potency [7] | Potency [6]

C=COC(=O)C(C)(CC)CCC(C)C (configuration not stated)
inactive: Potency [1] | outcome [2] | Potency [3] | Potency [4] | Potency [6]

COCCOCC(OC)OC
inactive: Potency [1] | outcome [2] | Potency [3] | Potency [4] | Potency [5] | Potency [7] | Potency [6]

CCCCOCCOC(=O)COc1cc(Cl)c(Cl)cc1Cl
active: Potency [7] 35.6 µM
inactive: Potency [1] | outcome [2] | Potency [3] | Potency [4]

CCCCCCCC1CCCC1=O (configuration not stated)
active: Potency [7] 39.9 µM
inactive: Potency [1] | outcome [2] | Potency [3] | Potency [4]

CC(=O)NC(=O)c1ccccc1O
inactive: Potency [1] | outcome [2] | Potency [4] | max activation [8] -2.9% | Potency [9] | Potency [10] | Potency [5] | Potency [7]

CCN(CC#N)c1cccc(C)c1
active: Potency [7] 71 µM
inactive: Potency [1] | outcome [2] | Potency [3]

CCOC(=O)COc1cc(-n2ncc(C(F)(F)F)c(C)c2=O)c(F)cc1Cl
inactive: Potency [1] | outcome [2] | Potency [3]
active: Potency [5] 63.3 µM

O=C(O)CNC(=O)c1ccccc1
inactive: Potency [1] | outcome [2] | Potency [3] | max activation [8] -5.13% | Potency [9] | Potency [10] | Potency [5] | Potency [7] | Potency [6]

CCOC(=O)c1cnc2c(cnn2CC)c1NN=C(C)C
active: Potency [10] 8.91 µM | Potency [7] 30.9 µM
inactive: Potency [1] | outcome [2] | Potency [3] | Potency [9]

NS(=O)(=O)Cc1noc2ccccc12
inactive: Potency [1] | outcome [2] | Potency [3] | max activation [8] -2.52%

CC(CC=O)CC(C)(C)C (configuration not stated)
active: Potency [4] 54.5 µM
inactive: Potency [1] | outcome [2] | Potency [5] | Potency [7]

CO[C@@]1(NC(=O)C(C(=O)O)c2ccc(O)cc2)C(=O)N2C(C(=O)O)=C(CSc3nnnn3C)CO[C@@H]21 (some centres not stated)
inactive: Potency [1] | outcome [2] | Potency [4] | max activation [8] -4.79% | Potency [9] | Potency [10] | Potency [5] | Potency [7]

CCCc1nn(C)c2c(=O)[nH]c(-c3cc(S(=O)(=O)N4CCN(C)CC4)ccc3OCC)nc12
inactive: Potency [1] | outcome [2] | Potency [3] | Potency [5]
active: Potency [6] 30.9 µM

CCCc1ncc(C[n+]2ccccc2C)c(N)n1
inactive: Potency [1] | outcome [2] | Potency [3] | max activation [8] -3.34% | Potency [5] | Potency [6]

COCCOC[C@H](CC1(C(=O)NC2CCC(C(=O)O)CC2)CCCC1)C(=O)Oc1ccc2c(c1)CCC2 (some centres not stated)
active: Potency [1] 54.5 µM
inactive: outcome [2] | Potency [4] | Potency [5] | Potency [7]

CCC(C)(CN(C)C)OC(=O)c1ccccc1 (configuration not stated)
inactive: Potency [1] | outcome [2] | Potency [3] | max activation [8] -1.69%

COc1cc(C)nc(-n2nc(C)cc2OC)n1
inactive: Potency [1] | outcome [2] | Potency [3] | max activation [8] 0.673%

CC[N+](CC)(CC(=O)Nc1c(C)cccc1C)Cc1ccccc1 (tested in a mixture with another compound)
active: Potency [5] 0.0262 µM | Potency [7] 52.3 µM
inactive: Potency [1] | outcome [2] | Potency [3]

NCCCC[C@H](N[C@@H](CCc1ccccc1)C(=O)O)C(=O)N1CCC[C@H]1C(=O)O
inactive: Potency [1] | outcome [2] | Potency [3] | max activation [8] -3.44% | Potency [5] | Potency [7]

COc1cc(C(=O)OC(COCCC(C)C)CN2CCOCC2)cc(OC)c1OC (configuration not stated)
active: Potency [6] 3.09 µM
inactive: Potency [1] | outcome [2] | Potency [3]

Cc1ncc([C@@H](CCCCCCc2ccc3c(n2)NCCC3)CC(=O)O)cn1
inactive: outcome [2] | Potency [4] | Potency [5] | Potency [7]
active: Potency [1] 38.6 µM

C[C@H]1C[C@H]2[C@@H]3CCC4=CC(=O)C=C[C@]4(C)[C@H]3C(=O)C[C@]2(C)[C@@]1(O)C(=O)CO
active: Potency [6] 13.8 µM
inactive: Potency [1] | outcome [2] | Potency [3] | Potency [7]

CC(=O)O[C@@]12CO[C@@H]1C[C@H](O)[C@@]1(C)C(=O)[C@H](O)C3=C(C)[C@@H](OC(=O)[C@H](O)[C@@H](NC(=O)OC(C)(C)C)c4ccccc4)C[C@@](O)([C@@H](OC(=O)c4ccccc4)[C@H]21)C3(C)C
inactive: outcome [2] | Potency [4] | Potency [9] | Potency [7]
active: Potency [1] 11.9 µM | Potency [5] 38.9 µM

Nc1ccn([C@@H]2O[C@H](CO)[C@@H](O)[C@@H]2O)c(=O)n1
inactive: Potency [1] | outcome [2] | Potency [4] | Potency [5]
